The structures appear in SMILES notation. Out of some 320,000 compounds screened, about 22,000 (6.9%) were called active. Not shown: some 27% with an inconclusive outcome. The entries come from a sample that favours actives as a whole. Entries that show only a call come without a potency. Unmarked numbers belong to inactive results. Calls come from the whole dose curve; as a rule, active = well fitted inhibition curve with a large enough effect; inconclusive = small, poorly fitted or top-dose-only effect, or another doubt; inactive = no such curve, though single readings can be large or run the other way.
Potency is the fitted concentration of half-maximal effect.

The nature of the experiment: Primary qHTS for delayed death inhibitors of the malarial parasite plastid, 96 hour incubation. To be noted: P. falciparum luciferase reporter growth; series mostly up to 28.7 µM. In a few lines:
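Plates of compound plus infected erythrocytes (2% hematocrit, 0.05% parasitemia final) incubate 96 hours, 37 C, 5% CO2. Detection reagent added; reduced luminescence from the parasites' luciferase reporter flags inhibition.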
Background: Quantitative high-throughput screening tests each substance at several concentrations.
`O=S(=O)(c1ccc(SCc2ccc(Br)cc2)nc1)N1CCOCC1`: the Potency result was “inactive”.

Take `CCOC(=O)c1c(C)[nH]c(C)c1S(=O)(=O)N(C)CC(=O)Nc1ccccc1C`: the Potency entry was “inactive”.

In the case of `c1n[nH]c(NCc2ccc3c(c2)OCO3)n1`, the activity change, negative = inhibition is 2.18% [at 5.75 µM].

Take `CCOC(=O)CN(C)S(=O)(=O)c1ccc(-c2cc(C(=O)OC)sc2C(F)(F)F)cc1`: the Potency entry was “inactive”.

`CCCNC(=O)OC[C@H]1O[C@H](CCO/N=C/[C@@H](NS(=O)(=O)c2ccc(C)cc2)[C@H](C)/C=C/CC(=O)OC)C=C[C@@H]1Oc1ccc(OC)cc1`: the Potency is 7.38 µM (active).

Consider `Cc1ccc(C(=O)CSc2ccccc2C(=O)O)cc1`, for which the Potency result was “inactive”.

In the case of `O=C(c1cccc(-n2cccc2)c1)N1CCN(S(=O)(=O)c2ccc(F)cc2)CC1`, the Potency result is “inactive”.

For `C/C(Cc1ccccc1)=N\NC(=O)CNC(=O)c1ccccc1Cl`, the Potency result is “inactive”.

In the case of `CCc1ccc(NC(=O)CSc2nc3ccccc3c(=O)n2CCN2CCOCC2)cc1`, the Potency entry was “inactive”.

For the compound `O=C(CC1N=C2c3ccccc3N=C(SCc3ccccc3Cl)N2C1=O)NCc1ccco1` (centres undefined), the Potency result was “inactive”.

For the compound `COc1ccc(CCNC(=O)c2cnc(Cl)c(Cl)c2)cc1`, the Potency result was “inactive”.

Turning to `COc1ccc(-c2cc(C(=O)N(C)Cc3ccccc3)c3ccccc3n2)cc1`, the Potency result was “inactive”.

As to `Cc1nc2ccccn2c(=O)c1NC(=O)c1cccs1`, the Potency entry was “inactive”.

In the case of `O=C(CN(Cc1ccc(Br)cc1)S(=O)(=O)c1ccccc1)NCc1ccncc1`, the Potency result is “inactive”.

In the case of `O=c1cc(CO)oc(CN2CCC(Cc3ccccc3)CC2)c1O`, the Potency result was “inactive”.

`CCC(C)C(NC(=O)C1CCC(=O)N1C(=O)OCc1ccccc1)C(=O)NC(C(=O)N1CCCC1C(N)=O)C(C)CC` (centres undefined): the Potency result is “inactive”.

As for `CC(C)c1ccc(S(=O)(=O)N2CCC3(CC2)OCCO3)cc1`, the Potency result is “inactive”.

For `O=C(NCc1ccc(Cl)cc1)NCc1ccc(Cl)cc1`, the Potency entry is “inactive”.

On to `Cc1ccc2[nH]c(=O)c(CC(=O)O)c(-c3ccccc3)c2c1`, for which the Potency entry is “inactive”.

For the compound `Cc1coc2c(O)cc3c(c12)OC1(N2CCCCC2)C(=O)NCCCC31` (centres undefined), the Potency was 9.28 µM (active).

In the case of `CC(CN1CCC(n2nccc2NC(=O)C2CCCC2)CC1)c1ccccc1` (centres undefined), the Potency was 9.28 µM (active).

Take `C=CCn1c(SCC(=O)c2ccc(Br)cc2)nnc1C(C)NC(=O)Cc1ccc(OC)cc1` (centres undefined): the Potency result is “inactive”.

Turning to `Cc1cccc(OCC(=O)NC2CC(C)(C)NC(C)(C)C2)c1`, the Potency result was “inactive”.

With `CCOCCCNC(=O)c1cc2c(=O)n3ccccc3nc2s1`, the Potency is 10.4 µM (active).

Consider `O=C1CCc2cc(S(=O)(=O)N3CCC(C(=O)NCc4ccccc4Cl)CC3)ccc2N1`, for which the Potency was 13.1 µM (active).

Take `NC(=O)c1sc2nc3c(c(-c4ccccc4)c2c1N)CCC3`: the Potency result is “inactive”.

Turning to `Cc1ccc(S(=O)(=O)N2CC(O)C[C@H]2C(=O)OCC(=O)Nc2ccc(N3CCOCC3)cc2)cc1C` (some centres undefined), the Potency result is “inactive”.

Consider `CN(c1ccccc1)S(=O)(=O)c1ccc(Cl)c(C(=O)NCCc2c[nH]c3ccccc23)c1`, for which the Potency was 9.28 µM (active).

On to `C[n+]1cc(-c2ccccc2)oc1-c1ccccc1`, for which the Potency result is “inactive”.

Take `COc1ccccc1N1CCN(C(=O)c2ccc(S(=O)(=O)N3CCCCC3)cc2)CC1`: the Potency entry was “inactive”.

With `CCCCNC(=O)N(O)C1N(/N=C/c2ccccc2O)C(=S)SC1(C)C` (centres undefined), the Potency is 3.29 µM (active).

Regarding `O=C(Nc1nc(-c2ccc(-c3ccccc3)cc2)cs1)c1cnccn1`, the Potency entry was “inactive”.

With `COc1ccc(/C=C(\C#N)C(=O)NCCCn2ccnc2)cc1`, the Potency entry was “inactive”.

For the compound `CN(CC(=O)Nc1cccc(F)c1)C(=O)CC1CCCC1`, the Potency result is “inactive”.

In the case of `Cc1cccc(NC(=O)Nc2ccc(OCc3ccccc3)cc2)n1`, the Potency result was “inactive”.

Consider `CC(=O)COc1ccc2c(-c3ccccc3)cc(=O)oc2c1`, for which the Potency result was “inactive”.

Consider `CCOC(=O)c1cc(=O)c2ccc(OCc3ccccc3)cc2o1`, for which the Potency entry is “inactive”.

For the compound `CC1CCN(c2nc3c(c(=O)[nH]c(=O)n3C)n2CCCc2ccccc2)CC1`, the Potency was 10.4 µM (active).

Consider `O=C(c1cccs1)N1CCN(Cc2ccc3c(c2)OCO3)CC1`, for which the Potency result was “inactive”.

`CCOC(=O)c1ccc(NC(=S)Nc2cc(C)cc(C)n2)cc1`: the Potency result was “inactive”.

`CCCCOc1ccc(-c2nnc(-c3ccco3)o2)cc1`: the Potency result was “inactive”.

`O=C(O/N=C(/c1ccccc1)c1ccncc1)c1ccccc1[N+](=O)[O-]`: the Potency entry was “inactive”.

Regarding `CC1C(=O)Nc2ccccc2N1C(=O)c1ccc(F)cc1F` (centres undefined), the Potency entry is “inactive”.

Consider `COc1ccc(Cl)cc1NC(=O)CNc1ccccc1F`, for which the Potency result is “inactive”.

Regarding `COc1cc(OC)cc(C(=O)NCC(=O)N2CCCCCCC2)c1`, the Potency entry is “inactive”.

In the case of `C=CCN1CC(C)/C(=N\O)CC1C` (centres undefined), the Potency result was “inactive”.

On to `O=c1cc(N2CCN(Cc3ccccc3)CC2)c(-c2ccccc2)n[nH]1`, for which the Potency entry was “inactive”.

On to `O=C(NCc1ccco1)C1CCCN(S(=O)(=O)c2cccc3nonc23)C1` (centres undefined), for which the Potency result is “inactive”.

For `O=C(CN(C(=O)CNC(=O)c1cccs1)c1cccc(F)c1)NC1CCCCC1`, the Potency result was “inactive”.

For the compound `COc1ccc(N(C)C(=O)CCS(=O)(=O)c2cccc3nsnc23)cc1`, the Potency result is “inactive”.

For the compound `O=C(CN1C(=O)NC2(CCCC2)C1=O)NCC1CCCO1` (centres undefined), the Potency result was “inactive”.

For `Oc1ccccc1C1=NN(c2ccccc2)C(c2ccccc2)C1` (centres undefined), the Potency was 1.65 µM (active).

Take `COC(=O)COc1ccc2c(=O)c(Oc3ccccc3Br)coc2c1`: the Potency entry is “inactive”.

Regarding `Cc1cccc(CN2CCC(CNC(=O)Nc3ccc(F)c(Cl)c3)CC2)c1`, the Potency entry is “inactive”.

For `COc1ccc(CC(NC(C)=O)C(=O)NC2CCN(C(=O)c3ccc(Cl)cc3)CC2)cc1` (centres undefined), the Potency result was “inactive”.

Regarding `O=S(=O)(Cc1nnnn1-c1ccccc1)c1ccccc1`, the Potency entry was “inactive”.

On to `COc1ccccc1OCc1ccc(C(=O)NC(C)c2ccccc2)o1` (centres undefined), for which the Potency result was “inactive”.

Consider `COc1cc(C(CCN2CCN(c3ccccc3)CC2)c2c(OC)cc(OC)c3ccc(=O)oc23)cc(OC)c1OC` (centres undefined), for which the Potency was 8.28 µM (active).

Consider `O=C(NCc1ccncc1)c1cccc(NS(=O)(=O)c2ccc(F)c(F)c2)c1`, for which the Potency result is “inactive”.

Consider `Cc1ccc(-c2noc(CNC(=O)c3ccoc3C)n2)cc1`, for which the Potency result was “inactive”.

In the case of `O=C(c1cc(-c2ccncc2)nc2ccccc12)N1CCC2(CC1)OCCO2`, the Potency is 4.15 µM (active).

As to `Fc1ccccc1/C=C1\CCCC2=C1Nc1ncnn1C2c1ccccc1F` (centres undefined), the Potency is 1.04 µM (active).

On to `COc1ccc(C(=O)COC(=O)CNC(=O)c2cccs2)cc1Br`, for which the Potency result was “inactive”.

Turning to `Cc1ccc(NC2CCCN(C(=O)CCc3cn[nH]c3)C2)cc1C` (centres undefined), the Potency result is “inactive”.

The values above are taken from PubChem BioAssay AID504834 (National Center for Advancing Translational Sciences (NCATS), 2011).
